Counter-ions that a name gives are not always drawn. ± gives the standard deviation of the averaged measurements.
system: E. coli TESEC Alr+ wild-type control; experiment: growth (OD600 after 10 h); higher = more growth (less inhibition); conditions: compound 0.1 mM; raw OD600 reference: median of DMSO wells 0.49, cell-free background 0.052
Method: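 TESEC Mtb Alr E. coli (ΔaraC ΔtolC ΔentC Δalr ΔdadX, arabinose-inducible Mtb Alr) or the Alr+ wild-type control strain, grown in defined M9-fructose medium without D-alanine in 96-well plates with Prestwick library compounds at 0.1 mM and 1% DMSO. Low Alr induction is 0.1 µM arabinose and high induction is 10 mM arabinose.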

Row | SMILES | growth
1 | CC(C)NCC(O)c1ccc(NS(C)(=O)=O)cc1 (stereo not given) [Sotalol hydrochloride] | 0.433 ± 0.0053
2 | CCCC1C(=O)N2C(N(C)C)=Nc3ccc(C)cc3N2C1=O (stereo not given) [Azapropazone] | 0.483 ± 0.02
3 | Nc1c2ccccc2nc2ccccc12 [Aminacrine] | 0.0507 ± 0.00067
4 | CC(C(=O)O)c1ccc(N2Cc3ccccc3C2=O)cc1 (stereo not given) [Indoprofen] | 0.486 ± 0.053
5 | CC(CNC1CCCCC1)OC(=O)c1ccccc1 (stereo not given) [Hexylcaine hydrochloride] | 0.552 ± 0.022
6 | COc1c(N2C[C@@H]3CCCN[C@@H]3C2)c(F)cc2c(=O)c(C(=O)O)cn(C3CC3)c12 [Moxifloxacin] | 0.0539 ± 0.0014
7 | Cc1cccc(Nc2ccccc2C(=O)O)c1C [Mefenamic acid] | 0.158 ± 0.011
8 | CCCCOc1ccc(OCCCN2CCOCC2)cc1 [Pramoxine hydrochloride] | 0.425 ± 0.028
9 | Cc1cn([C@H]2C[C@H](N=[N+]=[N-])[C@@H](CO)O2)c(=O)[nH]c1=O [Zidovudine, AZT] | 0.199 ± 0.0087
10 | C[C@H](CCC(=O)O)[C@H]1CC[C@H]2[C@@H]3[C@H](O)C[C@@H]4C[C@H](O)CC[C@]4(C)[C@H]3CC[C@]12C [Chenodiol] | 0.439 ± 0.059
11 | N=C(N)N/N=C/c1c(Cl)cccc1Cl [Guanabenz acetate] | 0.453 ± 0.026
12 | NS(=O)(=O)c1cc2c(cc1Cl)NCNS2(=O)=O [Hydrochlorothiazide] | 0.448 ± 0.062
13 | C[C@]12C=CC(=O)C=C1CC[C@@H]1[C@@H]2[C@@H](O)C[C@@]2(C)[C@H]1CC[C@]2(O)C(=O)CO [Prednisolone] | 0.514 ± 0.065
14 | CCCCOc1ccc(CC(=O)NO)cc1 [Bufexamac] | 0.437 ± 0.031
15 | CC(Cc1cccc(C(F)(F)F)c1)NCCOC(=O)c1ccccc1 (stereo not given) [Benfluorex] | 0.405 ± 0.013
16 | CN[C@@H]1[C@@H](O)[C@@H](O[C@@H]2[C@@H](O)[C@H](O[C@H]3OC(CN)=CC[C@H]3N)[C@@H](N)C[C@H]2N)OC[C@]1(C)O [Sisomicin sulfate] | 0.198 ± 0.21
17 | COC(=O)[C@H]1[C@H]2C[C@@H]3c4[nH]c5cc(OC)ccc5c4CCN3C[C@H]2C[C@@H](OC(=O)c2cc(OC)c(OC)c(OC)c2)[C@@H]1OC [Reserpine] | 0.467 ± 0.014
18 | CCC(C)(C)c1ccc(CC(C)CN2C[C@@H](C)O[C@@H](C)C2)cc1 (stereo not given in full) [Amorolfine hydrochloride] | 0.0891 ± 0.0055
19 | CC(C)Cn1cnc2c(N)nc3ccccc3c21 [Imiquimod] | 0.574 ± 0.048
20 | O=C(O)COCCN1CCN(C(c2ccccc2)c2ccc(Cl)cc2)CC1 (stereo not given) [Cetirizine dihydrochloride] | 0.655 ± 0.047

Row | SMILES | growth
21 | Cc1cc(/C=C/c2ccc3cc(N(C)C)ccc3[n+]2C)c(C)n1-c1ccccc1 [Pyrvinium pamoate] | 0.141 ± 0.019
22 | CCc1c(C)[nH]c2c1C(=O)C(CN1CCOCC1)CC2 (stereo not given) [Molindone hydrochloride] | 0.472 ± 0.013
23 | CCOC(=O)/C=C(C)/C=C/C=C(C)/C=C/c1c(C)cc(OC)c(C)c1C [Etretinate] | 0.544 ± 0.058
24 | O=C(CCCCCCC(=O)Nc1ccccc1)NO [Vorinostat] | 0.495 ± 0.099
25 | NS(=O)(=O)c1cc(C(=O)O)c(NCc2ccco2)cc1Cl [Furosemide] | 0.613 ± 0.019
26 | O=S(=O)(O)CCS [Mesna] | 0.513 ± 0.074
27 | CCc1nc(N)nc(N)c1-c1ccc(Cl)cc1 [Pyrimethamine] | 0.5321 ± 0.0036
28 | Nc1ccc(S(=O)(=O)Nc2ccnn2-c2ccccc2)cc1 [Sulfaphenazole] | 0.484 ± 0.04
29 | CC(=O)[C@H]1CC[C@H]2[C@@H]3CC=C4C[C@@H](O)CC[C@]4(C)[C@H]3CC[C@]12C [Pregnenolone] | 0.458 ± 0.0056
30 | Cc1onc(-c2ccccc2Cl)c1C(=O)N[C@@H]1C(=O)N2[C@@H]1SC(C)(C)[C@@H]2C(=O)O [Cloxacillin sodium salt] | 0.514 ± 0.11
31 | Cc1onc(-c2c(Cl)cccc2Cl)c1C(=O)N[C@@H]1C(=O)N2[C@@H]1SC(C)(C)[C@@H]2C(=O)O [Dicloxacillin sodium salt hydrate] | 0.516 ± 0.11
32 | CO/N=C(\C(=O)N[C@@H]1C(=O)N2C(C(=O)O)=C(COC(N)=O)CS[C@H]12)c1ccco1 [Cefuroxime sodium salt] | 0.0629 ± 0.0034
33 | O=C1c2ccccc2S(=O)(=O)N1CCCCN1CCN(c2ncccn2)CC1 [Ipsapirone] | 0.551 ± 0.04
34 | COc1ccccc1N1CCN(CCCNc2cc(=O)n(C)c(=O)n2C)CC1 [Urapidil hydrochloride] | 0.713 ± 0.029
35 | CN1CCC(=C2c3ccccc3C=Cc3ccccc32)CC1 [Cyproheptadine hydrochloride] | 0.452 ± 0.11
36 | CCCN(CCC)CCc1cccc2c1CC(=O)N2 [Ropinirole HCl] | 0.443 ± 0.028
37 | CC(CN(C)C)CN1c2ccccc2CCc2ccccc21 (stereo not given) [Trimipramine maleate salt] | 0.4285 ± 0.0016
38 | COc1nc(C)nc(Cl)c1NC1=NCCN1 [Moxonidine] | 0.567 ± 0.019
39 | NC(=O)N1c2ccccc2C=Cc2ccccc21 [Carbamazepine] | 0.491 ± 0.0058
40 | COc1ccnc(C[S+]([O-])c2nc3cc(OC(F)F)ccc3[nH]2)c1OC (stereo not given) [Pantoprazole sodium] | 0.451 ± 0.013
